Laboratory results published in PubChem BioAssay (NCATS).
Inconclusive results are not listed. Active and inactive are the calls of the source. Calls come from the whole dose curve; as a rule, active = well fitted inhibition curve with a large enough effect; inconclusive = small, poorly fitted or top-dose-only effect; inactive = flat fitted curve, though single readings scatter.

These compounds were tested on CRL-7250 (assay: qHTS assay to identify novel small-molecules to repurpose for Merkel cell carcinoma treatment (AID 1296009; note: nearly all actives have a fitted effect of over 60% in size)). Details: MCC and control cell lines, CellTiter-Glo viability, 72 h; series mostly up to 92 µM; activity change, negative = cytotoxicity: at the top concentration.
Summary of the method: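 Cells were treated for 72 hr at 37 degree celsius with compounds in 8- or 11-point dose response. Viability was read by CellTiter-Glo luminescence, normalized to no-cell (cytotoxicity) and DMSO controls.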
With `CC(C)C1=CC2=CCC3[C@](C)(CCC[C@@]3(C)C(=O)O)C2CC1=O` (stereo not given in full) the “outcome” value was “inactive”. With `C=C1CC2C3(C)C(O)CC(=O)C(C)(C)C3C(O)C(OC(C)=O)C2(C)C2C(=O)OC(C)(C(=O)OC)C(=O)C12C` (stereo not given) the “outcome” value was “inactive [at 17.4 µM]”. With `Nc1ncnc2c1ncn2[C@H]1O[C@@H](C(=O)N2CCN(CC(=O)Nc3cccc4c3CNC4=O)CC2)[C@H](O)[C@@H]1O` the “outcome” value was “inactive”. For `CC(C)c1cc2c(c(O)c1O[C@@H]1O[C@H](CO)[C@@H](O)[C@H](O)[C@H]1O)CC1(O)CCC(O)C(C)(C)C1CC2` (stereo not given in full), the “outcome” value was “inactive [at 17.4 µM]”. With `CC(=O)c1c(C)cc(O[C@@H]2O[C@H](CO)[C@@H](O)[C@H](O)[C@H]2O)cc1O` the “outcome” value was “inactive”. For `C/C=C/[C@@H]1C=C[C@@H]2C[C@H](C)CC[C@H]2[C@]1(C)/C(O)=C1/C(=O)[C@@H](CO)N(C)C1=O`, the “outcome” value was “inactive”. `C=C1C(=O)OC[C@H]2C(C(=O)O)=CC3CC(C)(C)C[C@@]132` (stereo not given in full) was tested, and the “outcome” value was “inactive”. With `COC(=O)[C@@H]1C2CC3c4[nH]c5ccccc5c4CCN3CC2CC[C@@H]1O` (stereo not given in full) the “outcome” value was “inactive”. `CC12CC34C=CC(=O)C(C)(CCC(=O)O)C3C(CC1C4)O2` (stereo not given) was tested, and the “outcome” value was “inactive”. With `C[C@@H]1CC[C@]2(C)C(C[C@@H](O)[C@H](O)[C@]23CO3)[C@@]1(C)CCc1ccoc1` (stereo not given in full) the “outcome” value was “inactive”. With `COC(=O)[C@@H](O)[C@H]1[C@@]2(C)CC3(O)[C@@H](C(=O)[C@H]2O)[C@]24O[C@]25CC(=O)O[C@@H](c2ccoc2)[C@]5(C)CCC4[C@]13C` (stereo not given in full) the “outcome” value was “inactive [at 17.4 µM]”. For `COc1cc(/C=C/C(=O)O[C@H]2C[C@@H]3C(C(=O)O)=CO[C@@H](O[C@@H]4O[C@H](CO)[C@@H](O)[C@H](O)[C@H]4O)[C@@H]3[C@H]2C)ccc1O`, the “outcome” value was “inactive [at 17.4 µM]”. For `C=C1CC23CC1CCC2C12OC(=O)C(C)(CCC1O)C2C3C(=O)O` (stereo not given), the “outcome” value was “inactive”. With `CC1(CO)CC[C@]2(C(=O)O[C@@H]3O[C@H](CO)[C@@H](O)[C@H](O)[C@H]3O)CC[C@]3(C)C(=CCC4[C@@]5(C)C[C@H](O)[C@H](O[C@@H]6OC[C@@H](O)[C@H](O)[C@H]6O)[C@@](C)(CO)C5CC[C@]43C)C2C1` (stereo not given in full) the outcome was “inactive [at 9.27 µM]”. `O=C1NC(Cc2ccccc2)C(=O)N2CCCC12` (stereo not given) was tested, and the “outcome” value was “inactive”. For `CC(=O)[C@H]1CC[C@H]2[C@@H]3CC=C4C[C@@H](OS(=O)(=O)O)CC[C@]4(C)[C@H]3CC[C@]12C`, the “outcome” value was “inactive”. `C=CC1(C)CC(OC(=O)/C(C)=C\COC(C)=O)C(C(=C)C(=O)O)C(O)C1C(=C)CO` (stereo not given) was tested, and the “outcome” value was “inactive [at 17.4 µM]”. For `C[C@@H]1O[C@@H](O[C@@H]2[C@@H](O)[C@H](O[C@H]3CC[C@@]4(C)C(CC[C@]5(C)C4CC=C4[C@@H]6CC(C)(C)CC[C@]6(C(=O)O[C@@H]6O[C@H](CO)[C@@H](O)[C@H](O)[C@H]6O)CC[C@]45C)C3(C)C)O[C@H](C(=O)O)[C@H]2O)[C@H](O)[C@H](O)[C@H]1O` (stereo not given in full), the outcome was “inactive [at 9.27 µM]”. `COc1ccccc1CN[C@H]1CCCN[C@H]1c1ccccc1` was tested, and the “outcome” value was “inactive”. In the case of `Cc1nc2ccc(CN(C)c3ccc(C(=O)NC(CCC(=O)O)C(=O)O)s3)cc2c(=O)[nH]1` (stereo not given), the “outcome” value is reported as “inactive”. `C=C[C@]1(C)C=C2CCC3C(C)(CCC[C@@]3(C)C(=O)O)C2CC1` (stereo not given in full) was tested, and the “outcome” value was “inactive”. `C=C1C[C@@]23CCC4[C@@](C)(CCC[C@@]4(C)C(=O)OC)C2CC[C@@H]1C3` (stereo not given in full) was tested, and the “outcome” value was “inactive”. For `C=CC(=O)N1CC(N2CCN(C(=O)CNc3cc(C4CC4)c(Cl)cc3O)CC2)C1`, the “outcome” value was “inactive”. For `CC1(C)CC2C3=CCC4C5(C)CCC(OC6OC(CO)C(O)C(OC7OC(CO)C(O)C(OC8OC(CO)C(O)C(OC9OC(COC%10OC(CO)C(O)C(O)C%10O)C(O)C(O)C9O)C8O)C7O)C6O)C(C)(C)C5CCC4(C)C3(C)CCC2(C(=O)O)CC1O` (stereo not given), the outcome was “inactive [at 9.27 µM]”. With `C[C@@H]1O[C@@H](OC[C@H]2O[C@@H](OCc3ccccc3)[C@H](O)[C@@H](O)[C@@H]2O)[C@H](O)[C@H](O)[C@H]1O` the “outcome” value was “inactive [at 17.4 µM]”. In the case of `COC(=O)c1cc(CN2CCN(C(=N)N)CC2)cc(C(=O)N2CCN(C(=O)c3ccc(C(=N)N)cc3)CC2)c1`, the “outcome” value is reported as “inactive”. In the case of `Cn1c(=O)c2nc(/C=C/c3cccc(Cl)c3)n(C)c2n(C)c1=O`, the “outcome” value is reported as “inactive [at 92 µM]”. For `COC(=O)C(CC1(O)c2ccccc2N2C(=O)C(CC(C)C)NC21)n1cnc2ccccc2c1=O` (stereo not given), the “outcome” value was “inactive [at 17.4 µM]”. `C=CCCN1CCC2(CC1)CN(C(=O)c1c(F)cccc1F)c1ccc(Cl)cc12` was tested, and the “outcome” value was “inactive”. `OC[C@H]1O[C@@H](O[C@H]2[C@H](OCCc3ccccc3)O[C@H](CO)[C@@H](O)[C@@H]2O)[C@H](O)[C@@H](O)[C@@H]1O` was tested, and the “outcome” value was “inactive [at 17.4 µM]”.
